CCT chaperon mod = High-Throughput Screening for Modulators of Cytosolic Chaperonin Activity; purified chaperonin ATPase assay, HTRF ADP detection, 30 min; activity change, % (test concentration not listed), hits read low; hit rate 0.3% among 360,000; in the data active = activity change below about -30%
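TRiC at 40 or 20 nM final (batch-dependent) in 30 mM Tris pH 7.4, 100 mM KCl, 5 mM MgCl2, 1 mM DTT, with compound at single 76 uM and 10 uM ATP, 30 min at 37 deg C. ADP detected by HTRF Transcreener, 665/615 ratio.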
G9a block = qHTS Assay for Inhibitors of Histone Lysine Methyltransferase G9a | Histone-lysine N-methyltransferase EHMT2 (Homo sapiens), Q96KQ7 | G9a H3K9 monomethylation, AlphaScreen, 2 h | Potency, µM (titrated, usually from 102 µM), for inactives: at the highest dose activity, negative = inhibition, usual class: inhibitors | hit rate 8.8% among 350,000 | AID 504332, 2011; note: potency is the fitted concentration of half-maximal effect; nearly all actives have a fitted effect of over 75% in size
Target sequence (Q96KQ7 913-1193 limits assumed): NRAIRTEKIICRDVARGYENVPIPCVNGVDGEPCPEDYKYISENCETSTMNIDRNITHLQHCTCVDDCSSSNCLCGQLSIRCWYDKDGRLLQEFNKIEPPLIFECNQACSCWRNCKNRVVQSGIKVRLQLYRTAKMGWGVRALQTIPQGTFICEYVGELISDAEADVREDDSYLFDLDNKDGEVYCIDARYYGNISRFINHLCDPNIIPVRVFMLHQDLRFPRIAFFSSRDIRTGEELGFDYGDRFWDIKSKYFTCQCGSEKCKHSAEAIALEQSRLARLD
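Signal arises when biotinylated H3K9 peptide, once monomethylated, bridges streptavidin donor and antibody-captured acceptor beads. Enzyme at 20 nM was preincubated 15 min with test compounds; peptide 500 nM and SAM 20 uM then reacted for 2 h.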
PLK1 PBD block = qHTS for Inhibitors of PLK1-PDB (polo-like kinase 1 - polo-box domain): Primary Screen. hit rate 2.8% among 360,000. AID 720504, 2013. Potency, µM, inactives show max response, negative = inhibition, most hits filed as inhibitors. Plk1 PBD binding of FITC phosphopeptide, fluorescence polarization; note: potency is the fitted concentration of half-maximal effect; series mostly up to about 57 µM; nearly all actives have a fitted effect of over 65% in size
VDR inhibitor = Inhibitors of the vitamin D receptor (VDR): qHTS; Vitamin D3 receptor (Homo sapiens), P11473; VDR-SRC2-3 peptide fluorescence polarization, 2 h; Potency, µM, without a hit: max response, negative = inhibition, usual class: inhibitors; hit rate 0.93% among 400,000; note: potency is the fitted concentration of half-maximal effect
Target sequence (P11473 whole entry, looked up): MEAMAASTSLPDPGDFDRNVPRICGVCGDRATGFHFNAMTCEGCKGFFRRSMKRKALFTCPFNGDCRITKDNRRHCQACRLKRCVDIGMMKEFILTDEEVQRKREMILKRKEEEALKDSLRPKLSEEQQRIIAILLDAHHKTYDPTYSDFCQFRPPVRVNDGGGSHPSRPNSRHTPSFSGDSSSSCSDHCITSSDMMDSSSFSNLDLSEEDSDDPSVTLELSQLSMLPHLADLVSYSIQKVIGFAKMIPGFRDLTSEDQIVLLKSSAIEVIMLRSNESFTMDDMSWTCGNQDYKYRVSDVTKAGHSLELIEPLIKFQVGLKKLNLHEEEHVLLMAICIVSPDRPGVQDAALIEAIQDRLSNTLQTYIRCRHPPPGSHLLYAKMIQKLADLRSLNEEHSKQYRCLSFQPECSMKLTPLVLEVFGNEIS
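Compounds are added to VDR with labelled SRC2-3 coactivator peptide and held 2 h at room temperature. Inhibition of the VDR–peptide interaction is then read as a change in fluorescence polarization.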
Sfp inh = qHTS Assay for Inhibitors of Bacillus subtilis Sfp phosphopantetheinyl transferase (PPTase). Biochemical Sfp PPTase activity, qHTS. hit rate 3.5% among 310,000. Potency, µM, inactives show largest response in the series, negative = inhibition, hits mostly inhibitors;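 note: the enzyme is Sfp with the accession as filed and its product quenches rhodamine fluorescence; potency is the fitted concentration of half-maximal effect; 0% = enzyme reaction without inhibitor and -100% = no enzyme wells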
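Fluorescence-quenching assay with 15 nM Sfp, 5 uM rhodamine-CoA and 12.5 uM BHQ-2-labelled ybbR peptide in pH 7.6 Hepes/MgCl2 buffer. Enzyme was pre-incubated with compound for 15 min at room temperature. Rate was taken from the 30-min fluorescence change (525/598 nm).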
MmCpn inh = Inhibitors of TCP-1 ring complex (TRiC) of Methanococcus maripaludis (MmCpn): qHTS; Chaperonin Mm-Cpn (Methanococcus maripaludis); purified Mm-Cpn ATPase, ADP Transcreener TR-FRET; Potency, µM (titrated, usually from 76.9 µM), for the others: at the highest dose activity, negative = inhibition, most hits filed as inhibitors; hit rate 0.031% among 330,000; AID 504842, 2011; note: potency is the fitted concentration of half-maximal effect; nearly all actives have a fitted effect of over 80% in size
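Purified archaeal chaperonin (25 nM final) was preincubated with compound for 10 min at 37°C, then ATP (10 uM final) was added for 30 min at 37°C in Tris pH 7.4/KCl/MgCl2/DTT buffer. ADP was quantified by HTRF Transcreener TR-FRET.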
* hit, by the source's call; ? = inconclusive; . = not tested or not shown; ! = a repeat was not active; [ ] = remark or other dose. Compounds with a hit are over-represented: about 10% of the library has one in this group of screens. Unless noted, calls come from the whole dose curve; as a rule, active = well fitted curve in the direction sought with a large enough effect; inconclusive = small, poorly fitted or top-dose-only effect, or another doubt; inactive = no such curve, though single readings can be large; an effect the other way counts as inactive or inconclusive. Unless noted, % is set by controls: 0 for no effect and ±100 for the full control effect.

SMILES | CCT chaperon mod | G9a block | PLK1 PBD block | VDR inhibitor | Sfp inh | MmCpn inh
O=C(O)C1C2C=CC(C2)C1C(=O)Nc1ccccc1Br (stereo not given) | -3 | . | -12% | -6% | -10% | -1%
CC(C)CNC(=O)C(=O)Nc1c2c(nn1-c1ccc(Cl)cc1)CSC2 | . | 37%[59 µM] | . | 12% | . | .
COc1cccc(CSc2nc(-c3ccccc3F)nc3c2Cc2c(CO)cnc(C)c2O3)c1 | . | -5%[59 µM] | . | -3% | . | .
CCCN(CC(=O)Nc1ccccc1C)C(=O)COC(=O)CSc1ccc([N+](=O)[O-])cc1 | 0 | ? | 19µM* | ? | . | 0%
NC(=O)CNc1n[nH]c(=S)[nH]c1=O | -3 | . | -11% | -11% | 79µM* | 1%
O=C1CCC=C1[C@@H](O)CCc1ccccc1 | . | . | . | . | 3% | .
COc1ccc(S(=O)(=O)N2CCCC(C(=O)NCCC(C)C)C2)cc1 (stereo not given) | -3 | -23% | 24µM* | -13% | -5% | -4%
O=S(=O)(NCc1ccc(F)cc1)c1ccc2[nH]c3c(c2c1)CCCC3 | . | 8.9µM* | . | 5% | . | .
Cc1ccc(Cl)cc1NC(=O)CN1C(=O)C(C)(C)c2cc(S(=O)(=O)N3CCCCC3)ccc21 | . | 0%[59 µM] | . | 11% | . | .
O=C(O)c1ccc(CN2C(=O)c3cccc4c([N+](=O)[O-])ccc(c34)C2=O)cc1 | -2 | 45µM* | ? | 2% | ? | 0%
COc1ccc(CCNC(=O)c2ccc3c(c2)N(Cc2ccc(F)cc2)C(=O)CS3)cc1OC | . | ? | . | -25% | . | .
COCCCNC(=O)C1CCCN(c2nn3cc(-c4ccc(C)cc4)nc3s2)C1 (stereo not given) | . | -4%[59 µM] | . | 21% | . | .
CCOc1ccc(/C=N/NC(=O)CN2CCSCC2)cc1 | 1 | 10µM* | -3% | -5% | -18% | 1%
CC1CCC2=C1C[C@H](C(C)(C)O)CC[C@@H]2C (stereo not given in full) | . | . | . | -17% | 1% | .
CCc1ccccc1NS(=O)(=O)c1ccc2[nH]cc(C(=O)N3CCCCC3)c(=O)c2c1 | . | 9%[59 µM] | . | -13% | . | .
Fc1ccc(OCCCCCCN2CCCC2)cc1 | -2 | 0%[59 µM] | -7% | 3% | 22% | 0%
CCc1ccc(NC(=O)c2ccc(CN3C(=O)C(C)=C(c4ccc(C)cc4)S3(=O)=O)cc2)cc1 | . | 6%[59 µM] | . | -3% | . | .
CC(=O)Nc1cccc(C(=O)OCC(=O)NC(C)c2ccc(F)cc2)c1 (stereo not given) | -5 | -2% | -4% | 2% | 16% | 2%
Cc1cccc(-n2c(C)cc(C(=O)C(=O)Nc3ccccc3F)c2C)c1C | . | -24%[59 µM] | . | -6% | . | .
COc1cc(/C=C2/C(=O)N(c3ccc([N+](=O)[O-])cc3)N=C2N2CCOCC2)ccc1O | -18 | -42% | 11µM* | ? | 10% | -2%
Cc1[nH]c(=S)[nH]c(=O)c1Cc1c(O)ccc2ccccc12 | -2 | . | ? | -29% | . | .
CCOC(=O)/C(=N/Nc1ccc(C)cc1)S(=O)(=O)c1ccc(Cl)cc1 | 2 | 14µM* | -12% | -1% | -8% | ?
O=C(Nc1ccccc1C(F)(F)F)c1c(F)cccc1Cl | -1 | . | 30µM* | -17% | 13% | -1%
O=c1cc(CN2CCN(Cc3ccc(F)cc3)C(CCO)C2)[nH]c2ccccc12 (stereo not given) | -3 | 25µM* | -22% | -7% | -1% | 0%
Cc1ccc(CCNC(=O)C(NS(=O)(=O)c2ccc3c(c2)oc(=O)n3C)C(C)C)cc1 (stereo not given) | . | -28%[59 µM] | . | 8% | . | .
SMILES | CCT chaperon mod | G9a block | PLK1 PBD block | VDR inhibitor | Sfp inh | MmCpn inh
O=[N+]([O-])c1cc(-c2nc(-c3ccccc3)no2)ccc1N1CCCC1 | . | -32%[59 µM] | . | 9% | . | .
Cc1cc(C(=O)O)c2c(=O)n(C)c(=O)n(C)c2n1 | . | -2%[59 µM] | . | -11% | . | .
CCCCCCCCN[C@@H](C)[C@H](O)c1ccc(SC(C)C)cc1 | . | 9%[21.5 µM] | . | -6% | ? | .
O=S(=O)(Nc1ccc(O)c(Sc2nc3ccccc3s2)c1)c1cc(Cl)ccc1Cl | . | 11µM* | . | -2% | . | .
O=C(COC(=O)c1ccc2c(c1[N+](=O)[O-])C(=O)c1ccccc1C2=O)NC1CC1 | 1 | 35µM* | -1% | -18% | 8% | -1%
Cc1c(OC(C)C(=O)NCC2CCC(C(=O)O)CC2)ccc2c3c(c(=O)oc12)CCCC3 (stereo not given) | -37* | -9% | -3% | 21% | 26% | 0%
O=C(NCCCN1CCCC1)c1ccc(CS(=O)(=O)c2ccc(Br)cc2)o1 | 0 | 56µM* | -8% | -7% | -10% | 0%
O=C(CN1C(=O)c2ccccc2Sc2ccc(C(=O)N3CCOCC3)cc21)Nc1ccc(Cl)cc1F | . | 4%[59 µM] | . | 9% | . | .
COC(=O)CCC(NC(=O)c1cc(-c2ccc3c(c2)OCCO3)oc1C)C(=O)OC (stereo not given) | -3 | ? | -30% | -13% | 35µM* | 0%
CCCCNC(=O)CCCCCn1c(=O)[nH]c2ccccc2c1=O | . | 6%[59 µM] | . | 19% | . | .
CC1(C)O[C@@H]2[C@@H](O1)C(c1ccccc1)(c1ccccc1)OP(=O)(O)OC2(c1ccccc1)c1ccccc1 | . | . | . | ? | -4% | .
COc1nccnc1NS(=O)(=O)c1ccc(NC(=O)c2ccc(F)cc2)cc1 | -3 | 10% | 1% | 13% | 6% | 0%
O=C(Nc1nc2ccc(F)cc2s1)C1CCN(S(=O)(=O)c2cc([N+](=O)[O-])ccc2Cl)CC1 | -5 | 22µM* | -21% | 23% | ? | -3%
CCOC(=O)Cc1ccc(NC(=O)n2ncc3cc(Cl)ccc32)cc1 | . | -32%[59 µM] | . | -5% | . | .
CC(=O)NCCc1c[nH]c2ccc(O)cc12 | 1 | 11µM*! | 1% | 1% | 14% | .
CCOC(=O)C1=C(N)Oc2ccc(Br)cc2C1C(C#N)C(=O)OCC (stereo not given) | . | 20%[59 µM] | . | 5.6µM* | -15% | .
COC(=O)/C=C1/S/C(=N/NC(=O)c2ccc(Cl)cc2Cl)NC1=O | -1 | -1% | -12% | -3% | 1% | -2%
Cc1cc(C)c2sc(N(CCCN(C)C)C(=O)c3ccc(S(=O)(=O)N4CCCc5ccccc54)cc3)nc2c1 | 0 | 45µM* | -5% | -6% | . | -3%
Cc1cccc(C(=O)NNC(=O)/C=C/C(=O)O)c1 | 0 | 35µM* | -1% | -13% | -6% | -1%
CN(C)/C=C1\SC(=S)N(c2ccc(F)cc2)C1=O | 0 | 63µM* | ? | -13% | -15% | 1%
